{
  "source": "the supplement of paper PMC9948646",
  "note": "Values without a mark were called inactive.",
  "data": [
    {"test_system": "gramicidin D channels in DC22:1PC lipid vesicles (bilayer-modifying potency)", "assay": "initial Tl+ fluorescence quench rate relative to no-drug control (NormRate, gramicidin monomer-dimer shift) (ratio (fold of control)); higher = stronger bilayer-modifying effect (equilibrium shifted toward conducting dimers), active = 1.5 or more", "settings": "10 µM; lipid concentration 50 µM; temperature: 25 °C", "description": "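Stopped-flow fluorescence quench assay: ANTS-loaded DC22:1PC large unilamellar vesicles doped with gramicidin D (1:2000), 50 µM lipid, equilibrated 10 min with 10 µM drug (0.1% DMSO), mixed with Tl+ quench buffer at 25°C. Initial quench rate (Tl+ influx) was fitted with a modified stretched exponential and normalised to the no-drug control rate (NormRate); duplicates from two independent LUV preparations (triplicates for 7 drugs).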", "values": [
      {"smiles": "COc1ccc(C2=NN(C3CCCCCC3)C(=O)C2(C)C)cc1OCc1ccccn1", "initial Tl+ fluorescence quench rate": "1.8 (active)"},
      {"smiles": "CCN(CC)C(=O)N1CCN(C)CC1", "initial Tl+ fluorescence quench rate": 1.1},
      {"smiles": "Nc1ncc(Br)cc1-c1nc2cc(Cl)cnc2[nH]1", "initial Tl+ fluorescence quench rate": 1.06},
      {"smiles": "Nc1ncc(-c2cn[nH]c2)cc1-c1nc2cc(Cl)cnc2[nH]1", "initial Tl+ fluorescence quench rate": 1.08},
      {"smiles": "COc1ccc(-c2cc(NC(=O)c3ccc(F)cc3Cl)ccc2OC)cc1", "initial Tl+ fluorescence quench rate": "2.04 (active)"},
      {"smiles": "C[C@@H](Oc1ccccc1)C(=O)Nc1nc(-c2ccccn2)cs1", "initial Tl+ fluorescence quench rate": 1.29},
      {"smiles": "c1ccc(Oc2ccc(-c3cc(CN4CCOCC4)[nH]n3)cc2)cc1", "initial Tl+ fluorescence quench rate": "1.7 (active)"},
      {"smiles": "[H]/N=C(/N)c1ccc(-c2cc(-c3ccccc3)on2)cc1", "initial Tl+ fluorescence quench rate": 1.08},
      {"smiles": "CNC(=O)[C@@H]1Cc2c([nH]c3cc(Cl)ccc23)C2(CCN(CCc3ccccc3)CC2)N1", "initial Tl+ fluorescence quench rate": "2.52 (active)"},
      {"smiles": "CCOc1ccc(-c2nc(CNCCc3ccc(F)cc3)cs2)cc1", "initial Tl+ fluorescence quench rate": 1.44},
      {"smiles": "Cc1nn2c(=O)c3c([nH]c2c1-c1ccc(Cl)cc1)CCCC3", "initial Tl+ fluorescence quench rate": 1.13},
      {"smiles": "COc1cccc(-n2nnnc2S(C)(=O)=O)c1", "initial Tl+ fluorescence quench rate": 1.06},
      {"smiles": "CNC(=O)[C@H]1Cc2ccccc2N1C(=O)Cc1ccc(F)cc1", "initial Tl+ fluorescence quench rate": 1.04},
      {"smiles": "O=C(Nc1cccc(-c2ccc(NCCCN3CCCC3)nc2)c1)c1ccccc1", "initial Tl+ fluorescence quench rate": 1.2},
      {"smiles": "CN1CCN(CCCOc2ncc(Nc3ncc(-c4ccc(C(F)(F)F)c(F)c4)nc3C(N)=O)cn2)CC1", "initial Tl+ fluorescence quench rate": "3.11 (active)"},
      {"smiles": "O=C(NC1CC1)c1ccc(N2CCOc3ccc(Cl)cc32)s1", "initial Tl+ fluorescence quench rate": "3.52 (active)"},
      {"smiles": "CS(=O)(=O)Cc1nc2ccccc2oc1=O", "initial Tl+ fluorescence quench rate": 1.08},
      {"smiles": "O=C(NC1CCCCC1)N1CCN(Cc2ccc3c(c2)OCO3)CC1", "initial Tl+ fluorescence quench rate": 1.13},
      {"smiles": "CC(C)n1nc(-c2cc3c(Cl)cccc3[nH]2)c2c(N)ncnc21", "initial Tl+ fluorescence quench rate": "3.74 (active)"},
      {"smiles": "COc1cc(C2=NCCN2)cc2cc(-c3ccc(C4=NCCN4)cc3)oc12", "initial Tl+ fluorescence quench rate": 1.1},
      {"smiles": "CC[C@H](Sc1nc2ccccc2o1)C(=O)Nc1nccs1", "initial Tl+ fluorescence quench rate": 1.18},
      {"smiles": "c1ccc(-c2cc(N3CCCCC3)c3ccccc3n2)nc1", "initial Tl+ fluorescence quench rate": 1.08},
      {"smiles": "O=C(Cn1ccnc1[N+](=O)[O-])NCc1ccccc1", "initial Tl+ fluorescence quench rate": 1.01},
      {"smiles": "Cc1ccc2cc([C@@H]3NC(=O)c4ccccc4N3)c(Cl)nc2c1", "initial Tl+ fluorescence quench rate": 1.08},
      {"smiles": "c1ccc(Oc2ccc(-c3cc(N4CCOCC4)[nH]n3)cc2)cc1", "initial Tl+ fluorescence quench rate": "2.4 (active)"},
      {"smiles": "CCCn1nnc(NC(=O)COc2ccc(C3CCCCC3)cc2)n1", "initial Tl+ fluorescence quench rate": "2.51 (active)"},
      {"smiles": "CC(C)(C)[C@H]1CC[C@H](CC2=C(O)C(=O)c3ccccc3C2=O)CC1", "initial Tl+ fluorescence quench rate": 1.31},
      {"smiles": "CCN(CC)S(=O)(=O)c1ccc(C(=O)Nc2cc(C)nn2-c2nc(C)c(C)c(=O)[nH]2)cc1", "initial Tl+ fluorescence quench rate": "1.57 (active)"},
      {"smiles": "NC(=O)c1cc(-c2ccsc2)ccc1OCCOc1ccccc1", "initial Tl+ fluorescence quench rate": 1.14},
      {"smiles": "CCCCc1ccc(C(=O)Nc2nccc3ccccc23)nc1", "initial Tl+ fluorescence quench rate": 1.33},
      {"smiles": "Cc1cc(NCC(C)C)c2n[nH]c(-c3ccccc3)c2n1", "initial Tl+ fluorescence quench rate": 1.11},
      {"smiles": "O=C(c1ccco1)N(CCCn1ccnc1)c1nc2c(Cl)cccc2s1", "initial Tl+ fluorescence quench rate": 1.24},
      {"smiles": "CS(=O)(=O)N1CCC(Cn2nc(Cc3cccc4ccccc34)c3c(N)ncnc32)CC1", "initial Tl+ fluorescence quench rate": 1.47},
      {"smiles": "[H]/N=C(\\N)N[C@H]1[C@@H](O)[C@@H](O)[C@H](O[C@H]2O[C@H](C)[C@](O)(C=O)[C@H]2O[C@H]2O[C@@H](CO)[C@@H](O)[C@@H](O)[C@@H]2NC)[C@@H](N/C(N)=N/[H])[C@H]1O", "initial Tl+ fluorescence quench rate": 1.05},
      {"smiles": "COc1ccccc1CNC(=O)c1cc(C2CC2)nc2c1cnn2C(C)C", "initial Tl+ fluorescence quench rate": "1.62 (active)"},
      {"smiles": "COc1cccc(OC)c1C(=O)Nc1ccc(Cl)c(-c2nc3ccccc3s2)c1", "initial Tl+ fluorescence quench rate": "3.12 (active)"},
      {"smiles": "COc1nc2ccc(Br)cc2cc1[C@@H](c1ccccc1)[C@@](O)(CCN(C)C)c1cccc2ccccc12", "initial Tl+ fluorescence quench rate": "6.48 (active)"}
    ]}
  ]
}
